In PubChem BioAssay AID602241 (Southern Research Specialized Biocontainment Screening …, 2012):
Measured potencies and affinities stand elsewhere. Calls of active or inactive are those of the source. How the calls were made is not given here.

Test: VEEV TC 83 cytopathic effect inhibition, infected cells, confirmatory screen (AID 602241)

Row | Structure (SMILES) | outcome
1 | O=c1c2cc([N+](=O)[O-])ccc2nc(CN2CCN(c3ccccc3)CC2)n1-c1ccccc1F | inactive
2 | O=C(Oc1ccc2ccccc2c1Br)N1CCCCCC1 | inactive
